Screening results as filed in PubChem.
Abeta yeast res – qHTS for compounds that reverse cellular toxicity of Amyloid beta (A-beta) peptide in yeast: Primary Screen | Potency, µM (doses to about 46.1 µM), hits mostly activators | yeast expressing A-beta42, growth rescue, OD600, 48 h; response scale: 0% DMSO, 100% iron-clioquinol control | actives 0.063% (n = 410,000) | AID 1347071, 2019; further: nearly all actives have a fitted effect of over 55% in size
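Growth rescue measured by 600 nm absorbance after 48 h yeast culture at 30 C with compound. Values normalized between DMSO and an equimolar ferric chloride plus clioquinol control.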
aSyn rescue – qHTS of alpha-syn Inhibitors; Yeast expressing alpha-synuclein, growth rescue, BacTiter-Glo, 24 h; Potency, µM (doses to about 46.1 µM), for the others: at the highest dose growth rescue (activation), most hits filed as activators; actives 0.14% (n = 370,000); AID 652106, 2013; further: % of control where 0% means no effect; nearly all actives have a fitted effect of over 65% in size
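Galactose-induced alpha-syn yeast (OD600=0.02, raffinose-pregrown) + pinned cpd, 24 hr, 30 deg C; growth by BacTiter-Glo luminescence. Growth restoration scores as activation.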
TDP-43 yeast inh – qHTS of TDP-43 Inhibitors; TDP-43 expressing yeast growth rescue, BacTiter-Glo, 24 h; Potency, µM (titrated, usually from 46.1 µM), for inactives: at the highest dose growth rescue (activation), most hits filed as activators; actives 1.8% (n = 410,000); further: % of control where 0% means no effect; nearly all actives have a fitted effect of over 50% in size
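In this qHTS, compounds that restore growth of yeast expressing TDP-43 appear as activators. Cells (OD600=0.02, galactose medium, raffinose-pregrown) are incubated with compound 24 hr at 30 deg C and growth is quantified by BacTiter-Glo.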
FUS yeast rescue – qHTS for Suppressors of FUS Proteinopathy: Primary screen using FUS-linked yeast assay. S. cerevisiae FUS-expressing, growth rescue, OD600, 24 h. Potency, µM (titrated, usually from 76.6 µM), actives largely listed as activators. actives 0.24% (n = 390,000);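 further: plate controls were DMSO vehicle for no effect and reference control for full effect; nearly all actives have a fitted effect of over 55% in size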
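S. cerevisiae expressing FUS from galactose induction served as the toxicity model. Growth after 24hr at 30C, read as absorbance at 600 nm, indicates suppression of toxicity; compounds dosed at several concentrations.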
* = called active by the depositor; i = inactive; ? = inconclusive; · = not tested or not shown; ! = not confirmed by another sample; [ ] = another dose, or the depositor's remark. Hits are enriched below; roughly 2.1% of the tested compounds scored in any of these assays. The call rests on the fitted dose curve; in most records, active means well fitted curve in the direction sought with a large enough effect; inconclusive means small, poorly fitted or top-dose-only effect, or another doubt; inactive means no such curve, though single readings can be large; an effect the other way counts as inactive or inconclusive. Potency means the concentration at half of the fitted maximal effect.

SMILES | Abeta yeast res | aSyn rescue | TDP-43 yeast inh | FUS yeast rescue
CC(=O)n1nc(-c2ccccc2)cc1-c1ccccc1 | i | 17.3% | 12.6µM* | i
CCOc1ccc(NC(=O)N2CCOc3ccccc32)cc1 | i | · | 11.2µM* | i
C(=C\c1nc(-c2ccncc2)no1)/c1ccccc1 | i | 6.7% | 11.2µM* | i
Cc1ccc(Cl)cc1N1CCN(C(=O)CN(c2ccccc2)S(=O)(=O)N(C)C)CC1 | i | -4.2% | 13.8% | i
COc1ccc(C(C)(NC(C)=O)c2nc(-c3ccc(F)c(Cl)c3)cs2)cc1 (stereo not drawn) | i | 7.1% | 35.5µM* | ?
O=C(Nc1ccc2c(c1)OCCO2)C1C(c2ccccc2)=Nc2ccccc2N1C(=O)c1cccnc1 (stereo not drawn) | i | -1.7% | -19.8% | 7.94µM*
CC(C)C1Nc2ccc(C(=O)O)cc2C2C=CCC21 (stereo not drawn) | i | -0.7% | 17.8µM* | i
O=C(CSCc1cccc(Br)c1)N=Nc1c(O)[nH]c2ccccc12 | i | -5.8% | 22.4µM* | i
Cc1csc(SCC(=O)NCCc2ccc(Cl)cc2Cl)n1 | i | 14.2% | 0.0% | ·
S=C(NCc1ccccn1)Nc1ccc(Cl)cc1Cl | i | -15.9% | 11.2µM* | i
Cc1ccc(C)c(NC(=O)CN(C)C(=O)c2ccc(COc3ccccc3)cc2)c1 | i | 1.9% | 24.9% | i
O=C(C(=O)N1CCCC1)c1c(-c2ccccc2)[nH]c2ccccc12 | i | 0.3% | 17.0% | i
COc1cc(C(C)=O)ccc1OCC(=O)c1cc(C)n(C2CC2)c1C | i | 5.2% | 25.1µM* | i
O=C(Cc1cccs1)NC1CCCCN(Cc2cccc(Cl)c2)C1=O (stereo not drawn) | · | · | · | i
Cc1ccc2c(c1)C/C(=C/c1ccc(N(C)C)cc1)C2=O | · | 0.5% | · | ·
Cc1nc2c3cc(F)ccc3n(Cc3ccccc3F)c2s1 | i | -19.2% | 11.2µM* | i
O=C(CCNS(=O)(=O)c1ccc(Br)cc1)NCCCSc1ccccc1 | i | 13.4% | 24.6% | i
CCCOc1ccccc1C(=O)N1CCC(c2nc3ccccc3s2)CC1 | i | · | ? | i
CCC/C=C/c1ccc(CN2C(C(C)C)C(=O)N(Cc3cn(CCC4OCCO4)nn3)CCS2(=O)=O)cc1 (stereo not drawn) | i | 10.3% | 6.2% | ?
OC(c1ccccc1)(c1nc(-c2ccc(Cl)cc2)cs1)C(F)(F)F (stereo not drawn) | i | -76.8% | ? | i
Cc1ccc(C(=O)/C=C/C(=O)O)cc1 | i | 3.16µM* | -71.0% | i
O=C(CSc1ccnc(=O)[nH]1)NCc1ccc(F)cc1 | i | · | 3.16µM* | i
COc1ccc(S[C@]2(C(=O)NCc3ccccc3)CC(=O)N[C@@H]2c2ccc(OC)cc2)cc1 | · | · | · | i
CC(C)(C)c1ccc(CC(=O)N2CCC2(C)C(=O)Nc2cnc3ccccc3c2)cc1 (stereo not drawn) | i | ? | 17.8µM* | ?
CC1CCCN(c2ncnc3c2cnn3-c2ccc(Cl)cc2)C1 (stereo not drawn) | i | -1.0% | 14.1µM* | i
SMILES | Abeta yeast res | aSyn rescue | TDP-43 yeast inh | FUS yeast rescue
Fc1ccc(Sc2nc(-c3ccccc3)nnc2C(F)(F)F)cc1 | i | -0.5% | 15.6% | i
Cc1nc2c(OCCOc3ccccc3)cccn2c1N(C)C(=O)CCC1CCCC1 | i | 10.4% | ? | i
COc1ccccc1C(=O)NC1(C(F)(F)F)C(=O)Nc2c1c(=O)[nH]c(=O)n2-c1ccc(F)cc1 (stereo not drawn) | i | -8.5% | -4.9% | i
Cc1ccnc(NC(=O)c2ccc(N3C(=O)CCC3=O)cc2)c1 | i | -13.0% | -3.2% | i
NC(=S)N/N=C/c1ccc(-c2cc(Cl)c(Cl)cc2Cl)o1 | 12.6µM* | 23.4% | 3.6% | i
CCc1ccc(-c2csc(NC(=O)C3=COCCO3)n2)cc1 | i | 7.3%[1.84 µM] | 17.8µM* | i
CCOC(=O)CC(=O)CSc1nc2c(cc1C#N)CCCCCC2 | i | -3.5% | 18.3% | 11.2µM*
Cc1ccc(Sc2ccc(N)cc2C#N)cc1 | i | 13.1% | 22.4µM* | ·
